Screening results from PubChem BioAssay.
Compounds with a hit are over-represented: about 21% of the library has one in this group of screens.
RORgamma inh: qHTS for inhibitors of ROR gamma transcriptional activity; Nuclear receptor ROR-gamma (Mus musculus), P51450; Drosophila S2 Gal4-RORgamma UAS-luciferase reporter, 20 h; 310,000 compounds, 5.4% hits; AID 2551, 2010; Potency, µM (top dose mostly 53.6 µM), for the others: top-dose activity change, negative = inhibition, most hits filed as inhibitors; note: potency is the fitted concentration of half-maximal effect; nearly all actives have a fitted effect of over 60% in size
Target sequence (P51450 whole entry, looked up, the tested form may be a part): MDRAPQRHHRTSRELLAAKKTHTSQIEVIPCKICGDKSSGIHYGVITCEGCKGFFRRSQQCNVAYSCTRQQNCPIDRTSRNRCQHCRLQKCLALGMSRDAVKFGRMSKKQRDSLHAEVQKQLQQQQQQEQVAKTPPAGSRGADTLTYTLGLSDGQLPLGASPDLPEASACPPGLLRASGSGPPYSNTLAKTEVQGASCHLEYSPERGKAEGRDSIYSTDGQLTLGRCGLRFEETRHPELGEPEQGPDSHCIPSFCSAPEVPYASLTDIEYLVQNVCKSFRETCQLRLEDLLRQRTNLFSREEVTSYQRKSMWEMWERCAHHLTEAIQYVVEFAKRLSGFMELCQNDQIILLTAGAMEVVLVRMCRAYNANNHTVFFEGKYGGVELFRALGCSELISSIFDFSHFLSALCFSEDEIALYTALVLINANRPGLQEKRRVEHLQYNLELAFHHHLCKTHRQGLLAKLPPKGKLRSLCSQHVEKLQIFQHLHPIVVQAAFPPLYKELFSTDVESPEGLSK
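Using a luciferase readout, inhibitors were identified by reduced reporter activity in Drosophila cells coexpressing a copper-inducible Gal4–ROR gamma fusion and UAS-driven Photinus luciferase, incubated 20 hr after 700 uM copper sulfate.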
VP16 counter: VP16 counterscreen qHTS for inhibitors of ROR gamma transcriptional activity; AID 2546, 2010; 310,000 compounds, 3.5% hits; Drosophila S2 Gal4-VP16 UAS-luciferase, luminescence, 20 h; Potency, µM (top dose mostly 53.6 µM), for the others: at the top dose activity, negative = inhibition, usual class: inhibitors;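 note: Gal4-VP16 expression switched on by copper sulfate through the metallothionein promoter; potency is the fitted concentration of half-maximal effect; nearly all actives have a fitted effect of over 50% in size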
IL-1B inflam inh: qHTS for Inhibitors of Inflammasome Signaling: IL-1-beta AlphaLISA Primary Screen | activity change, % at 57.5 µM | AID 743279, 2014 | 360,000 compounds, 4.7% hits | THP-1 LPS/ATP IL-1B secretion, AlphaLISA, 16 h; active compounds read low; in the data active = activity change below about -50%; inconclusive = mostly about -30% to -49%
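Secreted IL-1B measured by AlphaLISA bead assay after 16 h compound exposure of THP-1 cells; compounds (final up to 57.5 uM) added 1 h before LPS (250 ng/mL) and ATP (1.25 mM) stimulation; lower signal means less secretion.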
ELG1 DNA repair: qHTS screen for small molecules that inhibit ELG1-dependent DNA repair in human embryonic kidney (HEK293T) cells expressing luciferase-tagged ELG1; HEK293T ELG1-luciferase reporter, luminescence, 16 h; DNA damage induced by 5-fluorouridine; Potency, µM (titrated, usually from 46.1 µM), inactives show top-dose activity change, negative = inhibition, hits mostly inhibitors; 330,000 compounds, 2.3% hits; note: potency is the fitted concentration of half-maximal effect; nearly all actives have a fitted effect of over 55% in size
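Quantitative HTS, concentration-response format. 2,000 cells/well co-treated with 5-fluorouridine and compound, 16 hr in 5% CO2 at 37 °C; ONE-Glo luminescence read after 30 min.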
DT40 TDP1 CPT: qHTS for Inhibitors of human tyrosyl-DNA phosphodiesterase 1 (TDP1): qHTS in cells in presence of CPT. 420,000 compounds, 12% hits. chicken DT40 Tdp1-/-;hTDP1 cells + 20 nM CPT, ATP luminescence, 48 h. AID 686979, 2013. Potency, µM (highest dose often 46.2 µM), inactives show at the highest dose activity change, negative = growth inhibition, usual class: inhibitors; note: potency is the fitted concentration of half-maximal effect; nearly all actives have a fitted effect of over 55% in size
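Cell growth measured by CellTiter-Glo luminescence after a minimum 48 h, 37 C compound exposure with 20 nM CPT in Tdp1-knockout DT40 cells stably expressing hTDP1, seeded 400/well; qHTS titration format.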
TDP1 cell noCPT: qHTS for Inhibitors of human tyrosyl-DNA phosphodiesterase 1 (TDP1): qHTS in cells in absence of CPT. DT40 Tdp1-/- hTDP1 cells, no CPT, ATP luminescence, 48 h. Potency, µM (doses to about 46.2 µM), for inactives: at the highest dose activity change, negative = growth inhibition, hits mostly inhibitors. 420,000 compounds, 15% hits. AID 686978, 2013; note: potency is the fitted concentration of half-maximal effect; nearly all actives have a fitted effect of over 55% in size
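Growth kinetics read by CellTiter-Glo luminescence after ≥48 hr at 37 °C. Cells: DT40 Tdp1-/- stably carrying human TDP1, 400 per well, compound exposure in the absence of CPT (DMSO vehicle).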
An asterisk follows results filed as active; [ ] = remark or other dose. Unless noted, calls come from the whole dose curve; as a rule, active = well fitted curve in the direction sought with a large enough effect; inconclusive = small, poorly fitted or top-dose-only effect, or another doubt; inactive = no such curve, though single readings can be large; an effect the other way counts as inactive or inconclusive. % is set by controls: 0 for no effect and ±100 for the full control effect.

What do the screens show for `CC(Oc1ccc(F)cc1)C(=O)Nc1cc(S(=O)(=O)N2CCOCC2)ccc1N1CCCCC1` (centres undefined)?
IL-1B inflam inh: -19; ELG1 DNA repair: -15%; DT40 TDP1 CPT: inconclusive; TDP1 cell noCPT: 16µM*

Results for COC(=O)C[C@@H]1C[C@H]2c3cc(NC(=O)C4CCC4)ccc3O[C@H]2[C@@H](CO)O1 ?
IL-1B inflam inh: 10; DT40 TDP1 CPT: -2%; TDP1 cell noCPT: -5%

Results for O=C(Oc1ccc(Br)cc1C(=O)/C=C/c1ccccc1F)c1ccco1 ?
IL-1B inflam inh: -98*; DT40 TDP1 CPT: 21µM*; TDP1 cell noCPT: 16µM*

What do the screens show for `CN(C)S(=O)(=O)c1ccc2c(c1)N(CC(=O)Nc1ccc(OC(F)(F)F)cc1)C(=O)CS2`?
DT40 TDP1 CPT: 16µM*; TDP1 cell noCPT: inconclusive

What do the screens show for `CCCc1nc(NCC2CCCO2)c2nnn(Cc3ccccc3)c2n1` (centres undefined)?
RORgamma inh: inconclusive; VP16 counter: 4%; IL-1B inflam inh: -17; ELG1 DNA repair: 26µM*; DT40 TDP1 CPT: inconclusive; TDP1 cell noCPT: inconclusive

Results for O=C(COc1cccc2ccccc12)Nc1ccc(Cl)cc1C(=O)O ?
RORgamma inh: -2%; VP16 counter: 0%; IL-1B inflam inh: 56; ELG1 DNA repair: 2%; DT40 TDP1 CPT: inconclusive; TDP1 cell noCPT: inconclusive

Results for C=CCNC(=S)NNC(=O)C(CCCC)CC(C)(C)O (centres undefined) ?
RORgamma inh: 2.8µM*; VP16 counter: 5.6µM*; IL-1B inflam inh: 0; ELG1 DNA repair: 0%; DT40 TDP1 CPT: 8.2µM*; TDP1 cell noCPT: 7.3µM*

How did COC(=O)c1cc(OC)c(OC)cc1NC(=O)c1ccc(Br)o1 do in these assays?
IL-1B inflam inh: inconclusive; DT40 TDP1 CPT: -1%; TDP1 cell noCPT: -27%

What do the screens show for `CCOc1ccc(-n2cnc3sc4c(c3c2=O)CCCC4)cc1`?
RORgamma inh: 20%; VP16 counter: 8%; IL-1B inflam inh: -63*; ELG1 DNA repair: -1%; DT40 TDP1 CPT: inconclusive; TDP1 cell noCPT: inconclusive

How did Cc1cc(NC(=S)NC(=O)/C=C/c2ccc(S(=O)(=O)N3CCOCC3)cc2)ccc1Br do in these assays?
RORgamma inh: 7.1µM*; VP16 counter: -6%; IL-1B inflam inh: -88*; ELG1 DNA repair: -9%; DT40 TDP1 CPT: inconclusive; TDP1 cell noCPT: 15µM*

How did O=C(Nc1ccc(-c2ccccc2)cc1)c1ccc2c(c1)S(=O)(=O)c1ccccc1C2=O do in these assays?
IL-1B inflam inh: 13; DT40 TDP1 CPT: -20%; TDP1 cell noCPT: -11%

How did COc1ccc(-c2cn3nc(N4CCC(C(=O)Nc5cccc(Cl)c5)CC4)sc3n2)cc1 do in these assays?
DT40 TDP1 CPT: -28%; TDP1 cell noCPT: inconclusive

How did Cc1ccccc1NC(=O)c1nc[nH]c1C(=O)NCc1ccccc1 do in these assays?
RORgamma inh: 2.8µM*; VP16 counter: 5µM*; IL-1B inflam inh: -1; ELG1 DNA repair: inconclusive; DT40 TDP1 CPT: inconclusive; TDP1 cell noCPT: inconclusive

Results for O=C(COC(=O)c1ccc(F)cc1Cl)NC(=O)NC1CCCC1 ?
IL-1B inflam inh: -8; ELG1 DNA repair: 1%; DT40 TDP1 CPT: -24%; TDP1 cell noCPT: -29%

How did Cc1cc(=O)[nH]c2nnc(-c3ccc(Br)cc3)n12 do in these assays?
RORgamma inh: -36%; VP16 counter: -21%; IL-1B inflam inh: -5; ELG1 DNA repair: inconclusive; DT40 TDP1 CPT: -22%; TDP1 cell noCPT: -13%

How did CCOC(=O)C1(CCCc2ccccc2)CCN(Cc2cnc(C)s2)CC1 do in these assays?
RORgamma inh: -2%; VP16 counter: -2%; IL-1B inflam inh: -88*; ELG1 DNA repair: -26%; DT40 TDP1 CPT: 21µM*; TDP1 cell noCPT: 10µM*

What do the screens show for `Cc1ccc2[nH]c3c(c2c1)CN(C(=O)CN1CCN(C(=O)c2ccco2)CC1)CC3`?
RORgamma inh: 15%; VP16 counter: -5%; ELG1 DNA repair: 7%

Results for O=C(NCc1ccccc1Cl)C1CCN(S(=O)(=O)N2CCCCCC2)CC1 ?
RORgamma inh: inconclusive; VP16 counter: -5%; IL-1B inflam inh: -3; ELG1 DNA repair: 18µM*; DT40 TDP1 CPT: inconclusive; TDP1 cell noCPT: 18µM*

How did CCCC1=[N+](CC(=O)c2ccccc2)CCn2cccc21 do in these assays?
RORgamma inh: -8%; VP16 counter: -3%; IL-1B inflam inh: inactive; ELG1 DNA repair: 3%; DT40 TDP1 CPT: 23µM*; TDP1 cell noCPT: 26µM*

How did COCCN(Cc1cc2cc(C)ccc2n2nnnc12)C(=S)Nc1ccc(C)cc1 do in these assays?
RORgamma inh: -19%; VP16 counter: -3%[10 µM]; IL-1B inflam inh: -7; ELG1 DNA repair: 16µM*; DT40 TDP1 CPT: 18µM*; TDP1 cell noCPT: 23µM*

Results for O=c1c2ccccc2nc(/C=C/c2ccc([N+](=O)[O-])cc2)n1CCCO ?
RORgamma inh: 5%; VP16 counter: 5%; ELG1 DNA repair: 18µM*; DT40 TDP1 CPT: inconclusive; TDP1 cell noCPT: 21µM*

How did COc1ccccc1-n1c(=S)[nH]c2c(sc(=S)n2-c2ccccc2C)c1=O do in these assays?
RORgamma inh: 0%; VP16 counter: 1%; IL-1B inflam inh: inconclusive; ELG1 DNA repair: -5%; DT40 TDP1 CPT: inconclusive; TDP1 cell noCPT: inconclusive

How did COc1ccc2c(c1)C(=O)C1NC(=O)NC(=O)C1(Br)N2 (centres undefined) do in these assays?
IL-1B inflam inh: 18; DT40 TDP1 CPT: -5%; TDP1 cell noCPT: -2%

How did COC(=O)Nc1nc2ccc(SC(C)C)cc2[nH]1 do in these assays?
RORgamma inh: -27%[16.9 µM]; VP16 counter: -10%[17 µM]; IL-1B inflam inh: 34; ELG1 DNA repair: inconclusive; DT40 TDP1 CPT: 0.82µM*; TDP1 cell noCPT: 3.3µM*

Results for COC(=O)c1ccc(C(NC(=O)OCc2ccccc2)/C(=C/[C@@H](C)C(=O)NCc2ccc(S(C)(=O)=O)cc2)c2cccnc2)cc1 (some centres undefined) ?
RORgamma inh: 12%; VP16 counter: 0%

Results for COc1ccc(-n2cc(-c3ccccc3)c3c(NN4CCOCC4)ncnc32)cc1 ?
RORgamma inh: 4.5µM*; VP16 counter: inconclusive; IL-1B inflam inh: -85*; ELG1 DNA repair: inconclusive; DT40 TDP1 CPT: inconclusive; TDP1 cell noCPT: 16µM*

What do the screens show for `COCCN1C(=O)c2oc3ccccc3c(=O)c2C1c1ccc(C(=O)OC)cc1` (centres undefined)?
RORgamma inh: 4%; VP16 counter: -10%; IL-1B inflam inh: -17; ELG1 DNA repair: 5%; DT40 TDP1 CPT: -11%; TDP1 cell noCPT: -4%

What do the screens show for `CSc1ccccc1C(=O)OCC(=O)Nc1ccc(N2CCOCC2)cc1`?
IL-1B inflam inh: 1; ELG1 DNA repair: inconclusive; DT40 TDP1 CPT: inconclusive; TDP1 cell noCPT: inconclusive
